From PMC4336329 (PLoS ONE, 2015)
Among all 310,000 compounds or so, about 14,000 (4.5%) showed an effect of 50% or more. Effects have a minus sign here. Only a selection was taken, and strong results are over-represented in it overall.

These compounds were tested against human ether-à-go-go-related gene (hERG) potassium channel (human, UniProt Q12809) (assay: primary screen, population patch clamp on CHO cells stably expressing hERG; higher = less effect of the substance).
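Note: peak tail current of the secondary pulse compared with the same well before compound.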

Sequence of human ether-à-go-go-related gene (hERG) potassium channel (Q12809 whole entry, looked up): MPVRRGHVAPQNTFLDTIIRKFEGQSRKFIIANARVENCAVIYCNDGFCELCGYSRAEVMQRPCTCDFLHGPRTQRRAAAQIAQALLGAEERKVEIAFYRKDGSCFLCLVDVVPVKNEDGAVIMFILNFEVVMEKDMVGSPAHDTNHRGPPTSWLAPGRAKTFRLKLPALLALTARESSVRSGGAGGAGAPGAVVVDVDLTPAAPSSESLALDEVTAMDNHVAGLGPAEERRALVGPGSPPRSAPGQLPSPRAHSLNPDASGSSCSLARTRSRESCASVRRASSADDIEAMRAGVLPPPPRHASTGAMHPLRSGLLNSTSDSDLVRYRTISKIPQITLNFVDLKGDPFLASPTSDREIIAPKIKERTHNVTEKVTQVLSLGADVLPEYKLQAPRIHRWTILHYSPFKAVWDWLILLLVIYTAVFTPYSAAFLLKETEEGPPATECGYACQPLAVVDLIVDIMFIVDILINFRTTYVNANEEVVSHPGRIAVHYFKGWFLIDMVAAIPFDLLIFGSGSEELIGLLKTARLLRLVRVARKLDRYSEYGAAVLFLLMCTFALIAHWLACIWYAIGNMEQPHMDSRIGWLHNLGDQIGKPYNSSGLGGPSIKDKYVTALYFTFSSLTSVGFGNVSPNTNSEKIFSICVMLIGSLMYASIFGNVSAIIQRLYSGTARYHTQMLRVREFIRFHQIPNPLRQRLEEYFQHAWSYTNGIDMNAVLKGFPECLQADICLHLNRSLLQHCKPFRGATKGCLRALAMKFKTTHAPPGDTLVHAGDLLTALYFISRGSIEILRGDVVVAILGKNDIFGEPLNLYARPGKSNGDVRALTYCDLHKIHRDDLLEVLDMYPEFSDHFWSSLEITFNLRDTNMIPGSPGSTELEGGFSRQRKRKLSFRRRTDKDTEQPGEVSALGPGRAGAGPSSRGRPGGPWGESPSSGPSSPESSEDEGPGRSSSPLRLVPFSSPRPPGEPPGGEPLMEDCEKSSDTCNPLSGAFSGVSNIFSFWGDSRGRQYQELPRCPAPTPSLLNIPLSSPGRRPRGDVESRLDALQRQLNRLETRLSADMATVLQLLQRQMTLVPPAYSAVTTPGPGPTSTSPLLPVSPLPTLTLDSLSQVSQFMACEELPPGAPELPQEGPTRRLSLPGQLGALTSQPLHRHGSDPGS

Compound | hERG current change (%, negative = inhibition) at 10uM
COc1ccc(Cl)cc1NC(=O)CN(C)C(=O)CCC(=O)c1cc(C)sc1C | -29.5%
COc1ccc(C(=O)C2CCCN(C3Cc4ccccc4C3)C2)c(OC)c1 (stereo not shown) | -76.5%
Fc1ccccc1NC(=S)NC1CCCC1 | 14%
O=C(O)c1cc2nc(-c3ccccc3)cc(-c3ccccc3)n2n1 | 6.39%
COc1ccc(C(=O)Nc2ccccc2)cc1NC(=O)c1ccc([N+](=O)[O-])cc1 | -56.8%
O=C(NCc1ccc(F)cc1)c1c2c(nc3ccccc13)CCN(Cc1ccccc1)C2 | -22.2%
CCn1c(SCc2nc(-c3ccc(Cl)cc3)no2)nnc1-c1ccco1 | -62%
Cc1ccsc1CN(C(=O)c1ccc([N+](=O)[O-])cc1)C1CCS(=O)(=O)C1 (stereo not shown) | -60.8%
C=CCNc1nc2c(c(=O)[nH]c(=O)n2C)n1CCCCC | -12.1%
COc1ccc(/C=C(/NC(=O)c2ccccc2)c2nc3ccccc3[nH]2)cc1OC | -12.5%
COc1ccc(C(=O)NC(=S)NCc2cccnc2)cc1OC | -57.3%
CC1CN(C(=O)CCNC(=O)c2ccc(Br)cc2)CC(C)O1 (stereo not shown) | -4.12%
CN1CCN(c2nc3ccccc3nc2C(C#N)C(=O)OC2CCCCC2)CC1 (stereo not shown) | -79.5%
c1cncc(C2Nc3ccccc3-c3nc4ccccc4n32)c1 (stereo not shown) | -5.58%
Cc1cc(OCC(=O)N2CCOCC2)c(C(C)C)cc1Cl | -4.17%
CCOC(=O)C1(CCc2ccccc2)CCN(C(=O)Cc2nonc2C)CC1 | -21.4%
COc1ccccc1-c1coc2c(CN3CCCCC3C)c(O)ccc2c1=O (stereo not shown) | 6.44%
CC1(OC(=O)C2CCCC2)C(=O)C=C2C=C(c3ccsc3)N(Cc3ccccc3)C=C2C1=O (stereo not shown) | -52.5%
CN(C)CCCN(C(=O)c1ccc([N+](=O)[O-])o1)c1nc2cc3c(cc2s1)OCO3.Cl | -71.8%
COc1ccc2c(c1)C(C)CC(C)(C)N2C(=O)CSc1ncn[nH]1 (stereo not shown) | -10.9%
COc1ccc2oc(C(=O)Nc3nccs3)c(C)c2c1 | 16.7%
CCCOc1ccc(OC(=O)Cc2ccc(OC)c(S(=O)(=O)N3CCOCC3)c2)cc1 | -21.7%
Cc1cc(C)n2nc(C(=O)Nc3cccc(S(=O)(=O)N4CCCC4)c3)nc2n1 | -2.92%
Cc1cc(C(N)=O)c2cc(Br)ccc2n1 | 1.34%

Compound | hERG current change (%, negative = inhibition) at 10uM
COc1ccc(CCNS(=O)(=O)c2ccc3c(c2)CCN3C(=O)C2CC2)cc1OC | 0.919%
Cc1cc(=O)[nH]c(N/N=C/c2ccc(Br)s2)n1 | -13.9%
O=C(NCc1ccco1)/C(=C/C=C/c1ccccc1)NC(=O)c1ccco1 | -36.4%
CN(CC(=O)Nc1ccccc1Cl)C(=O)COC(=O)c1nc(Cl)ccc1Cl | -20%
CCCn1c(O)c(CN2CCCCC2)c(C)c(C#N)c1=O | 15.5%
CCCCC(=O)N1CCCC(c2nc3c(nnn3Cc3cc(C)ccc3C)c(=O)[nH]2)C1 (stereo not shown) | -52.2%
CCCCc1nc2ccccc2c(N)c1CCC.O=C(O)c1cc([N+](=O)[O-])ccc1Cl | -66.4%
CCOc1ccccc1CN1CCN(Cc2cccc3nonc23)CC1CCO (stereo not shown) | -73.3%
Cc1ccc(S(=O)(=O)N2CCOCC2)cc1C(=O)NCc1ccccc1CN1CCCC1 | -53%
CN(c1ccccc1)c1nc2ccsc2c(=O)s1 | 4.47%
CCOC(=O)c1c(C)[nH]c(C)c1C(=O)COC(=O)C1CCCN1S(=O)(=O)c1ccccc1F (stereo not shown) | -2.63%
CC(C)(O)C#Cc1ccc(CN2CCC(CO)(CCc3ccccc3)CC2)cc1 | -39.8%
CC(C)C(=O)NC(Nc1cccc2cccnc12)C(Cl)(Cl)Cl (stereo not shown) | -17.8%
CCCCN(C)CCCNC(=O)c1cc(-c2cccnc2)nc2ccccc12 | -60.1%
Cc1ccc(NC(=O)C2CCCN(C3=NS(=O)(=O)c4ccccc43)C2)c(O)c1 (stereo not shown) | -33.6%
CC(=O)Nc1ccc(NC(=O)C23CC4CC(C2)CC(n2cnc(Br)n2)(C4)C3)cc1 | -63.4%
Cc1ccc(OCCCNC2CCCC2)cc1 | -0.454%
O=C(Nc1ccccc1N1CCCC1)c1cccnc1Cl | 4.72%
O=C(NCc1n[nH]c(=S)n1-c1cccc(C(F)(F)F)c1)c1ccc(S(=O)(=O)N2CCCCC2)cc1 | 16.5%
Cc1csc(NC(=O)CSc2nnc(-c3ccco3)n2C)n1 | -31.6%
C=CCOC(=O)C1=C(C)NC(SCC(=O)N(CC)CC)=C(C#N)C1c1ccccc1 (stereo not shown) | -21.9%
COc1ccc(S(=O)(=O)Nc2ccc(Nc3ccccc3)cc2)cc1 | 5.15%
COc1ccc(-c2csc3[nH]c(=S)n(-c4ccccc4)c(=O)c23)cc1OC | 23.8%
COc1ccccc1S(=O)(=O)Cc1ccc(C(=O)NCc2ccco2)o1 | -33.5%

Compound | hERG current change (%, negative = inhibition) at 10uM
CCCCOC(=O)c1ccc(NC(=O)c2ocnc2C)cc1 | -8.8%
O=C(Nc1nnc(-c2ccccc2)o1)c1cc(-c2cccs2)nc2ccccc12 | 2.29%
CS(=O)(=O)N(CC(=O)N1CCN(Cc2ccccc2)CC1)c1ccccc1F | -5.93%
CCN(CC)C(=O)CC(c1ccc2c(c1)OCO2)c1c(O)cc(OC)cc1OC (stereo not shown) | -2.77%
CCOC(=O)c1c(NC(NC(=O)C(C)C)C(Cl)(Cl)Cl)sc2c1CCC2 (stereo not shown) | 11%
CCOc1ccc2nc(N(CCCN(C)C)C(=O)c3ccc4c(c3)CCCC4)sc2c1.Cl | -14.1%
O=C(NCCCc1ccccc1)C1CCC(=O)N(CCc2ccc(Cl)cc2)C1 (stereo not shown) | -79.8%
O=C(NC1CC1)c1ccc(CS(=O)(=O)c2c(Cl)cccc2Cl)o1 | -5.87%
CC(C)OCCCN1C=C2C(=O)C(C)(OC(=O)CCc3ccccc3)C(=O)C=C2C=C1c1ccc(C#N)cc1 (stereo not shown) | -71.3%
CN(C)S(=O)(=O)c1ccc(C(=O)Nc2cc(S(=O)(=O)Nc3ccccc3Cl)ccc2N2CCCCC2)cc1 | 25.5%
O=C(CSc1nc2ccccc2nc1SCC(=O)N1CCOCC1)N1CCOCC1 | -5.85%
N#Cc1nc(-c2ccc(F)cc2)oc1N1CCCCC1 | 8.29%
Cc1ccc(-n2c(SCC(=O)OC(C)C)nnc2-c2ccco2)cc1 | -37.7%
COc1cccc(CNC(=O)CCC2CCCN(C(=O)c3cccc(Cl)c3)C2)c1 (stereo not shown) | -20.9%
O=C(NCc1cccc(C(F)(F)F)c1)c1ccc(=O)[nH]c1 | 22.5%
Cc1ccccc1N1C(=O)/C(=C/c2ccco2)C(=O)NC1=S | 16.5%
O=C(CSc1nncn1-c1cccnc1)Nc1ccccc1C(F)(F)F | 4.9%
Cn1c(CN2CCOCC2)nc2cc(NC(=O)c3ccc(Cl)cc3)ccc21 | -34.2%
Cc1cccc(NC(=O)/C(=C\c2cccs2)NC(=O)c2ccccc2)c1 | -51.7%
COc1ccccc1C(=O)Nc1ccc(OC(C)C(=O)N2CCOCC2)cc1 (stereo not shown) | 1.1%
COc1ccc(OC)c(CCNC(=O)CCn2nc(C)c3c(C)n(-c4ccccc4)nc3c2=O)c1 | 18.5%
Cc1ccc(CN(C)CC(=O)Nc2ccccc2C(=O)NC2CC2)o1 | -7.18%
Cc1ccccc1CC1(CO)CCCN(C(=O)c2cc(Cl)ccc2F)C1 (stereo not shown) | -16.5%
O=C(CCn1c(=O)oc2ccc(Cl)cc21)N1CCN(c2ccccc2)CC1 | -33.8%

Compound | hERG current change (%, negative = inhibition) at 10uM
Cc1ccc(SCc2cn3c(C)cc(C)nc3n2)cc1 | -67.1%
CCCN(C(=O)c1cc(Cl)nc2ccccc12)C1CCS(=O)(=O)C1 (stereo not shown) | 9.75%
CCN1CCN(S(=O)(=O)c2cc(C(=O)O)ccc2Cl)CC1.Cl | -3.34%
CC(C(=O)N1CCc2ccccc21)N1CCN(Cc2ccc(Cl)cc2)CC1 (stereo not shown) | -67%
Br.COc1ccc(C2=CSC3=NCCN23)cc1OC | -6.58%
O=[N+]([O-])c1ccc2c(c1)C(c1ccccc1)=NCCN2 | -69.1%
COC(=O)CC1(CC(=O)OC)C(=O)NC(=O)NC1=O | 7.37%
COc1ccccc1NC(=O)CCCC(=O)OCC(F)(F)C(F)F | -1.37%
NC(=O)CC(NC(=O)c1ccccc1)c1ccc(NCC2CC2)c([N+](=O)[O-])c1 (stereo not shown) | -35.3%
CN1CCC(=O)N([C@H](CC#N)c2ccccc2)CC1 | 16.2%
COc1cccc(CN(C(=O)c2cccc(OC)c2)C2CCS(=O)(=O)C2)c1 (stereo not shown) | -7.02%
Cc1onc(-c2ccccc2Cl)c1C(=O)Nc1cccc(-c2cn3cccnc3n2)c1 | -24.8%
CN(C)CCN(C(=O)c1ccco1)c1nc2cc3c(cc2s1)OCCO3.Cl | -32.8%
CC1CCc2sc(C(=O)NC3CCN(Cc4ccccc4)CC3)cc2C1 (stereo not shown) | -54.1%
COc1cc(OC)cc(-c2c(-c3cccs3)c3cc(-c4cnc(OC)nc4)ccc3n2C)c1 | 1.57%
O=C(O)C(F)(F)F.c1cn2c(NC3CCCCC3)c(-c3ccc(SC4CCCCC4)cc3)nc2cn1 | 9.49%
Cc1ccc(S(=O)(=O)N2CCN(C(=O)COC(=O)CCOc3ccccc3)CC2)c(C)c1 | 1.16%
COc1ccc(N2CCN(C(=O)C34CCC(C)(C(=O)C3)C4(C)C)CC2)cc1 (stereo not shown) | -0.453%
CC/C(=C/c1sc2ccccc2[n+]1CC)SC.COS(=O)(=O)[O-] | 0.104%
COc1cccc(CN(C(=O)COc2ccccc2[N+](=O)[O-])C2CCS(=O)(=O)C2)c1 (stereo not shown) | -42%
COc1ccc(C(C)=O)cc1Cn1nc(C)c([N+](=O)[O-])c1C | 18.5%
Cc1c(C)c2ccc(OCC(=O)N3CCN(c4ccccc4)CC3)cc2oc1=O | -36.1%
